# Laboratory results: PubChem BioAssay AID1947 (The Scripps Research Institute Molecular Screening Center, 2009)
# The campaign covered roughly 300,000 compounds. About 990 (0.33%) were called active.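 Rule for the calls: active = inhibition above the screen mean inhibition plus 3 SD, computed separately per campaign (cut at about 18% in these data); inactive = the rest.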 The entries come from a sample that favours actives as a whole.
# Tested on: Fam108B (ABHD17B) serine hydrolase [Mus musculus]
# Assay: mouse Fam108B serine hydrolase inhibitors, primary screen, counter-screen for RBBP9 inhibitor project, biochemical, fluorescence polarization (AID 1947);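 note: inhibitors lower polarization as less probe binds the enzyme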
# Conditions: recombinant Fam108B, FP-Rh probe fluorescence polarization; at 9.51 µM; stronger effect = higher value
row,Structure (SMILES),inhibition
1,O=C(Nc1ccc(-c2csc(Nc3cccc(C(F)(F)F)c3)n2)cc1)c1cccc(C(F)(F)F)c1,37.3% (active)
2,CCC1(c2ccccc2)NC(=O)N(CC(=O)c2ccc3c(c2)OCO3)C1=O (centres undefined),1.48% (inactive)
3,Cc1ccc(CN(C)Cc2cc(=O)oc3cc(C)c(Cl)cc23)cc1,9.93% (inactive)
4,CCOC(=O)c1c(N)sc(C(C)=O)c1C,2.44% (inactive)
5,COC(=O)CSc1nccc(-c2cccs2)n1,25.3% (active)
6,CC(C)c1ccc2oc(=O)cc(CN3CCN(Cc4ccccc4)CC3)c2c1,0.92% (inactive)
7,CCCCCCC(=O)Nc1nc(C)c(-c2csc(Nc3cccc(OC)c3)n2)s1,12.5% (inactive)
8,O=C(NC1CC1)c1cccc(Br)c1,-0.72% (inactive)
9,COc1ccc(-c2csc(NC(=O)COC(=O)Cc3ccc(Cl)cc3Cl)n2)cc1,25.7% (active)
10,COc1ccc(/C=C/C(=O)OCC(=O)Nc2cccc(Oc3ccccc3)c2)c(OC)c1,21.4% (active)
11,Cc1c(C(=O)N2CCCc3ccccc32)oc2ccccc12,0.38% (inactive)
12,O=C(CSc1nnc(C2CC2)n1Cc1ccccc1)Nc1cccnc1Cl,1.49% (inactive)
13,CCC/C(C)=N\Nc1nc2c(c(=O)n(C)c(=O)n2C)n1C,0.84% (inactive)
14,CC1CC(C)CN(S(=O)(=O)c2cccc(C(=O)N3C(=O)c4cccc(N)c4C3=O)c2)C1 (centres undefined),-1.13% (inactive)
15,C=CCn1c(SCc2csc(C)n2)nc2scc(-c3ccc(C)o3)c2c1=O,0.24% (inactive)
16,Cc1nn(Cc2ccccc2)c2c1C(c1ccccc1)C(C#N)=C(N)O2 (centres undefined),4.14% (inactive)
17,CC(C)Nc1ccc(-n2nc3ccccc3[n+]2[O-])cc1,1.5% (inactive)
18,COCCNC(=O)Nc1ccc2nc(-c3ccco3)c(-c3ccco3)nc2c1,63.8% (active)
19,CC(CC(=O)N1CCN(c2ccccc2)CC1)S(=O)(=O)c1ccc2c(c1)NC(=O)CS2 (centres undefined),-0.25% (inactive)
20,COc1ccccc1CN1CCNC(=O)C1CC(=O)N(C)CC1CCOCC1 (centres undefined),1.34% (inactive)
21,CC(=O)NC1=NN(C(C)=O)C(C)(c2ccc(Cl)s2)S1 (centres undefined),-2.49% (inactive)
22,CC(=O)Cn1cnc2c(cnn2-c2ccccc2)c1=O,4.35% (inactive)

row,Structure (SMILES),inhibition
1,Oc1oc(-c2ccccc2Br)nc1/C=N/c1ccccn1,25.5% (active)
2,COc1cc(Cl)c(C)cc1NC(=O)CSc1nnc(-c2ccco2)n1CC(C)C,0.55% (inactive)
3,c1ccc(C2=Nc3cccc4cccc(c34)N2)cc1,31.5% (active)
4,O=C(NN=C1CCC(=NNC(=O)c2cccnc2)CC1)c1cccnc1,-0.8% (inactive)
5,Cc1ccc([C@@H]2CC=C(C(=O)O)[C@H](c3cccc(Cl)c3)N2S(=O)(=O)c2ccc(C)cc2)cc1,-3.66% (inactive)
6,Cc1ccc(N/C(N)=N/c2nc(C(F)(F)F)cc(C(F)(F)F)n2)cc1,-3.46% (inactive)
7,Cc1cc(C)cc(C(=O)N(CCc2ccccc2)C2=CC3CCC(C2)N3C)c1 (centres undefined),-0.23% (inactive)
8,O=C(Cn1cc(/C=N/NC(=O)c2cccc(C(F)(F)F)c2)c2ccccc21)Nc1ccc(F)cc1,4.38% (inactive)
9,C=CCCC(=O)Nc1nc(C)c(-c2csc(Nc3ccc(Cl)cc3)n2)s1,-6.01% (inactive)
10,CCOc1cc(NC(=S)NCCCOC)c(OCC)cc1NC(=O)c1ccco1,-0.81% (inactive)
11,COc1ccccc1NS(=O)(=O)c1ccc(C)c(C(=O)NCC(c2ccco2)N(C)C)c1 (centres undefined),-0.42% (inactive)
12,COc1ccc(CNC(=O)CN(C(=O)c2csnn2)c2cnc3ccccc3c2)cc1,2.77% (inactive)
13,O=[N+]([O-])c1ccc(N/N=C/c2ccccc2)cc1,5.14% (inactive)
14,COC(=O)c1ccc(CNC(=O)c2ccc3oc(C(C)C)nc3c2)cc1,-1.84% (inactive)
15,Cc1ccc(-c2ccnc3[nH]n(-c4ccccc4)c(=O)c23)cc1,-1.58% (inactive)
16,COc1ccc(NC(=O)CSc2nnc(Cc3ccccc3)c(=O)n2N)cc1,0.31% (inactive)
17,O=C(C/C(=N\NC(=O)c1ccccc1Br)C(F)(F)F)c1cccs1,1.64% (inactive)
18,C/C(=N\Nc1cccc(C(=O)O)c1)c1ccc2c(c1)Nc1ccccc1S2,20% (active)
19,COc1ccc(C2NC(=O)c3ccccc3N2)cc1 (centres undefined),-0.94% (inactive)
20,CCCn1c(=O)c2c(C(F)(F)F)cc(-c3cccs3)nc2n(CCC)c1=O,7.34% (inactive)
21,COc1cccc(C2Nc3cccc4cccc(c34)N2)c1,23% (active)
22,CCOc1ccc(N2CC(C(=O)NCCN3C(=O)S/C(=C\c4cccnc4)C3=O)CC2=O)cc1 (centres undefined),0.71% (inactive)

row,Structure (SMILES),inhibition
1,CCOc1ccc(NC(=O)COc2ccc(S(=O)(=O)N3CCCC3)cc2)cc1,-2.57% (inactive)
2,Cc1ccccc1NC(=O)c1cc(S(=O)(=O)Nc2cccc(C(=O)O)c2)ccc1Cl,-0.84% (inactive)
3,Cc1ccc(-n2c(C)nnc2SCC(=O)NC2CC2)cc1,2.72% (inactive)
4,CC(=O)Nc1cccc(Nc2nc(-c3cccs3)nc3ccccc23)c1,-19.2% (inactive)
5,CCOC(=O)c1sc(=NC(=O)/C=C/c2cccs2)n(C)c1C,-2.21% (inactive)
6,Brc1ccccc1C1Nc2cccc3cccc(c23)N1,11.3% (inactive)
7,O=C(N/N=C/c1sc(N2CCCCC2)nc1-c1cccs1)c1cccnc1,30.7% (active)
8,O=C(COC(=O)/C=C/c1cn(-c2ccccc2)nc1-c1cccnc1)Nc1ccc(Cl)cc1Cl,-13.2% (inactive)
9,NS(=O)(=O)c1ccc(CCNC(=O)c2nc(CS(=O)(=O)c3ccc(Cl)cc3)no2)cc1,1.62% (inactive)
10,Cn1c(=O)c2c(ncn2CC(COCc2ccccc2Cl)OCc2ccccc2Cl)n(C)c1=O (centres undefined),2.8% (inactive)
11,Cc1cc(C)cc(OCC(=O)NC(C)c2ccccc2)c1 (centres undefined),-2.91% (inactive)
12,O=Cc1c(NCCCN2CCCC2=O)c2ccccc2[nH]c1=O,0.62% (inactive)
13,Cc1cccc(N=Nc2c(C)[nH]n(-c3ccccc3)c2=O)c1,4.19% (inactive)
14,O=C(NC1CC1)c1ccc(-c2ccccc2)cc1,34.3% (active)
15,Cc1ccc(C2C3=C(Nc4[nH]n(-c5ccccc5)c(=O)c42)c2ccccc2C3=O)cc1 (centres undefined),34.1% (active)
16,O=[N+]([O-])c1ccc(F)cc1Oc1nc(-c2cccnc2)nc2ccccc12,-4.4% (inactive)
17,O=C(CN(Cc1ccccc1)C(=O)CCC(=O)Nc1ccccn1)NCCc1ccccc1,0.27% (inactive)
18,Cc1nn(Cc2ccc(F)cc2)c(C)c1NC(=O)c1noc2c1CCc1ccccc1-2,-3.92% (inactive)
19,COC(C[C@@H](O)C[C@H](O)[C@H](C)OCc1ccccc1)OC,4.92% (inactive)
20,Cc1ccc(-c2ccnc3nc(Sc4ncc(C(F)(F)F)cc4Cl)nn23)cc1,-3.23% (inactive)
